From PubChem BioAssay
A selection: hits, their analogues and other compounds. The true share with any hit is near 3.2%.
PriA SSB inh = inhibitors of Klebsiella pneumoniae PriA binding to SSB C-terminal tail; AlphaScreen SSBct-PriA binding, biotinylated peptide; inhibition, % at 33 µM; actives 0.6% (n = 430,000); AID 1272365; in the data active means inhibition mostly above about 37%, no sharp cut-off; inactive means mostly below about 20%;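 further: plate controls were negative control peptide for no effect and reference peptide for full effect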
Mtb FBA inh = inhibitors of M. tuberculosis fructose-bisphosphate aldolase; P9WQA3; purified M. tuberculosis FBA, fluorescence read-out; inhibition, % at 1 µM; actives 2.3% (n = 360,000);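 further: 0% = vehicle and 100% = reference inhibitor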
Rv3671c protease = Rv3671c (M. tuberculosis) protease inhibition | inhibition, % at 5.96 µM | AID 2606 | actives 0.048% (n = 320,000) | P9WHR9; in the data active means inhibition above about 38%;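 further: extracellular domain of Rv3671c used as enzyme; 0% = enzyme with DMSO and 100% = no enzyme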
GDH-TPI counter-1 = counter-screen for M. tuberculosis FBA inhibitors: GDH-TPI coupled enzymes; GDH-TPI coupled enzyme counterscreen, NADH absorbance; inhibition, % at 4.8 µM; actives 1.2% (n = 360,000); AID 588335; in the data active means inhibition above about 30%;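 further: 0% = DMSO wells and 100% = wells lacking the enzyme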
Mtb betalactam = beta-lactam sensitization of Mtb H37Rv; AID 434955; M. tuberculosis H37Rv growth with meropenem, percent inhibition; inhibition, % at 25 µM; actives 0.27% (n = 330,000); call rule not given here;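 further: growth measured after seven days incubation then overnight dye step; 0% = bacteria only wells and 100% = bacteria with antibiotic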
Mtb UGM inh = Mtb UDP-galactopyranose mutase inhibition | actives 0.06% (n = 320,000) | purified UGM, fluorescence polarization probe displacement | P9WIQ1 | inhibition, % at 10 µM; in the data active means inhibition above about 10%, passing the limit was not always enough
Target sequence (P9WIQ1 whole entry, looked up): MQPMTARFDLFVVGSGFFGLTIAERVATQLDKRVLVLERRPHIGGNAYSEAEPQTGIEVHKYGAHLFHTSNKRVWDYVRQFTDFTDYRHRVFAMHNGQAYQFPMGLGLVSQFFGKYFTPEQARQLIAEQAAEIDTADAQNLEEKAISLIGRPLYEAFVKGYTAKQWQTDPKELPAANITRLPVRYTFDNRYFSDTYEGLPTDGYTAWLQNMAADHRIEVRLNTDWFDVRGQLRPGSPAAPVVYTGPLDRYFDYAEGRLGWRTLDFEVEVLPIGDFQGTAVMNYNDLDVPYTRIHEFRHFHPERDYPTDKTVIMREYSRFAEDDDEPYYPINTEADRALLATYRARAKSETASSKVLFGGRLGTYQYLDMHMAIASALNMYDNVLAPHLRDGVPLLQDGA
Mtb FBA inh conf = confirmation of M. tuberculosis fructose-bisphosphate aldolase inhibitors. shares compounds with Mtb FBA inh. purified M. tuberculosis FBA, fluorescence read-out. inhibition, % at 1 µM. actives 78% (n = 5,600). AID 651616;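 further: 0% = vehicle wells and 100% = reference inhibitor wells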
GDH-TPI counter-2 = inhibits GDH-TPI coupling enzymes, flagging Mtb FBA hits; inhibition, % at 1 µM; actives 81% (n = 5,600); GDH-TPI coupled enzyme counterscreen, fluorescence; shares compounds with Mtb FBA inh; in the data active means inhibition above about 10%
* = called active by the depositor; nt = not tested or not shown; + = active, no number. Unless noted, no stated cut-off is given here; in the data, active means inhibition above about 27%; inactive means the rest.

SMILES	PriA SSB inh	Mtb FBA inh	Rv3671c protease	GDH-TPI counter-1	Mtb betalactam	Mtb UGM inh	Mtb FBA inh conf	GDH-TPI counter-2
CCC(C)NCC(=O)Nc1ccc(-c2nc3cc(NC(=O)CNC(C)CC)ccc3o2)cc1 (stereo not drawn)	-11	99*	-2	21	-1	-1	148*	110*
Cc1nn(C)c(C)c1C(=O)NCCn1nc(-c2cccs2)cc1C	-11	nt	nt	nt	nt	nt	nt	nt
CCCc1cc(NCCCN2CCOCC2)n2c(nc3ccccc32)c1C#N	-11	101*	-1	4	-14	-2	54*	41*
CCOC(=O)C1=C(C)OC(N)=C(C#N)C1c1cc2c(cc1[N+](=O)[O-])OCO2 (stereo not drawn)	-7	33*	-28	8	3	-1	42*	26*
COC(=O)c1cc2c(=O)c3ccccc3oc2nc1/C=C/N(C)C	-40	32*	nt	3	9	-5	98*	64*
O=c1[nH]c(=S)c2c(n1Cc1ccc(F)cc1)CCCC2	-18	nt	nt	nt	nt	nt	nt	nt
CCOC(=O)c1sc(NC(=O)c2cc(S(=O)(=O)N(C)CCCl)ccc2OC)c(C(=O)OCC)c1C	-10	nt	nt	nt	nt	nt	nt	nt
CC1CCN(C(c2cc3cc4c(cc3[nH]c2=O)OCO4)c2nnnn2CC2CCCO2)CC1 (stereo not drawn)	-9	3	2	6	-2	1	nt	nt
CN1CCc2cc(C(CNC(=O)Nc3cccc(Cl)c3)N(C)C)ccc21 (stereo not drawn)	37	nt	nt	nt	nt	nt	nt	nt
CCCCn1c2nc3ccccc3nc2c2c(=N)oc(C)nc21	-6	31*	nt	2	nt	nt	35*	26*
N#Cc1nc(-c2ccc(Cl)cc2)oc1NCCc1ccccn1	-6	28*	-8	31*	-4	1	88*	82*
O=C(O)COc1ccc(C(=O)c2ccccc2)cc1	-6	1	7	6	-2	1	nt	nt
CSc1ccccc1NC(=O)c1cc(C)no1	-1	nt	nt	nt	nt	nt	nt	nt
CCOc1ccc(S(=O)(=O)N2CC(n3ccnn3)C2)cc1C	-20	nt	nt	nt	nt	nt	nt	nt
Fc1cccc(NC(=S)Nc2cccc3ccccc23)c1	23	67*	-4	-2	-12	0	+	+
Cc1ccc(NC(=O)c2sc3nc(N4CCOCC4)c4c(c3c2N)CC(C)(C)OC4)cc1	-1	3	0	9	9	-1	nt	nt
COc1cccc(NC(=O)Cn2nc(Nc3ccc(C)cc3)c(S(=O)(=O)c3ccccc3)c2N)c1	28	nt	nt	nt	nt	nt	nt	nt
O=C(O)c1cc(S(=O)(=O)O)cc(Nc2c3ccccc3nc3ccccc23)c1O	-2	43*	3	-3	3	1	40*	34*
CNc1ccc2ncc(-c3ccc(OC)c(OC)c3)n2n1	nt	44*	nt	17	nt	nt	11	7
N#Cc1ccc(-c2csc(NC(=O)C3CC3)n2)cc1	-14	50*	-16	5	15	0	91*	71*
O=C(c1ccccc1)c1ncc[nH]1	4	-2	-5	2	-7	-3	nt	nt
CO[C@@H](CNC(=O)c1cccc(C(F)(F)F)c1)c1ccco1	-6	nt	nt	nt	nt	nt	nt	nt
CC(C)n1ncc2c(C(=O)NCC(=O)Nc3ccccc3Br)cc(C3CC3)nc21	-3	30*	-7	5	14	0	-2	0
CCOc1cc(-c2ccc(C)cc2)nc2ccc(C(=O)NCCN3CCOCC3)cc12	-9	nt	nt	nt	nt	nt	nt	nt
COCC(=O)Nc1nc2n(n1)C(c1ccc(OC)cc1)CC(c1ccc(OC)cc1)N2 (stereo not drawn)	-18	0	nt	7	nt	nt	nt	nt
SMILES	PriA SSB inh	Mtb FBA inh	Rv3671c protease	GDH-TPI counter-1	Mtb betalactam	Mtb UGM inh	Mtb FBA inh conf	GDH-TPI counter-2
N#Cc1nccnc1O[C@H]1CCN(S(=O)(=O)c2ccc(Cl)s2)C1	-13	nt	nt	nt	nt	nt	nt	nt
O=C(CSc1ncnc2c1oc1ccccc12)Nc1ccc(OC(F)(F)F)cc1	-8	nt	nt	nt	nt	nt	nt	nt
CCc1cc(=O)oc2cc(C)cc(OC(C)C(=O)NCc3ccccn3)c12 (stereo not drawn)	-8	50*	-6	-2	-3	1	66*	48*
CC1CN(Cc2c(O)ccc3c(=O)c(-c4ccccc4)coc23)CC(C)O1 (stereo not drawn)	-8	90*	2	25	-7	2	-6	-6
N#Cc1c2c(c(NCc3ccco3)n3c1nc1ccccc13)CCC2	-1	90*	-2	14	4	0	+	+
Cc1cc(=O)oc2cc(NC(=O)c3c(Cl)cnn3C)ccc12	-21	9	-4	26	0	-3	nt	nt
COc1ccccc1-c1cc2nc(-c3ccccc3)cc(N3CCN(C(=O)c4ccco4)CC3)n2n1	nt	48*	nt	6	nt	nt	54*	43*
C=CCN(CC=C)Cc1c(O)ccc2c(=O)c(-c3ccccc3)coc12	-9	53*	1	15	-7	3	34*	27*
CN(C)S(=O)(=O)Nc1ccccc1C(N)=O	-14	21	-2	0	2	-1	nt	nt
Cc1ccccc1Cn1cnc2c(cnn2CCNC(=O)c2ccc(F)c(F)c2)c1=O	-14	nt	nt	nt	nt	nt	nt	nt
C=CCOCCn1[nH]c2ccccc2c1=O	3	47*	2	3	-1	0	130*	108*
CCc1cc(=O)oc2cc(C)cc(OC(C)C(=O)NCC(O)c3ccccc3)c12 (stereo not drawn)	-7	59*	9	-7	1	1	+	+
COc1ccc(C2CCN(C(=O)CSCc3ccccc3)C2)cc1 (stereo not drawn)	-10	nt	nt	nt	nt	nt	nt	nt
Cc1cc(NC(c2ccc(N(C)C)cc2)c2cc(C(C)(C)C)c(O)c(C(C)(C)C)c2)no1 (stereo not drawn)	-1	nt	nt	nt	nt	nt	nt	nt
COc1ccc(CC(=O)Nc2cc(C)nn2-c2nc3c(cnn3-c3ccc(Cl)cc3)c(=O)[nH]2)cc1	-4	nt	nt	nt	nt	nt	nt	nt
CCN(CC)C(=O)COc1cc(C)cc2oc(=O)c3c(c12)CCCC3	-12	81*	nt	13	-9	4	61*	43*
C=CCOC(=O)Nc1c(C(=O)OC)[nH]c2ccc(Cl)cc12	4	40*	-1	17	2	0	0	-3
Cc1oc2cc(O)ccc2c(=O)c1Oc1ccccc1	-3	101*	4	22	-4	0	83*	59*
C/C=C(\C)C(=O)O[C@@H]([C@H](O)c1cc2ccc(=O)oc2cc1OC)C(C)(C)O	-6	38*	-1	18	-8	2	42*	23*
Cc1cc(=O)n2c(-c3cccc(NC(=O)c4c(F)cccc4F)c3)csc2n1	1	nt	nt	nt	nt	nt	nt	nt
O=C(CN1C(=O)S/C(=C\c2ccccc2Cl)C1=O)Nc1ccc(C(=O)O)cc1	2	nt	nt	nt	nt	nt	nt	nt
